# Source: PubChem BioAssay (Tox21)
# Records with an inconclusive call do not appear. A call without a number means that no potency is given here. Activity calls are given as the source filed them. Calls follow the shape of the dose curve; as a rule, active = well fitted cell-killing curve with a large enough effect in the repeat runs; inconclusive = weak or mixed curves, or effect the other way; inactive = flat fitted curve, though single readings scatter.
# How the values were obtained:
# [1] = cAMP Responsive Elements (CRE) small molecule antagonists, cell-based qHTS assay: qHTS cell viability counter screen (AID 2060913); also: nearly all actives have a fitted effect of over 40% in size
# Outline: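 HEK293T CRE-bla, 2,000 cells/well, 18 h preincubation; cpd in DMSO + NKH477 0.25 uM final, 3 h 37 C/5% CO2; LiveBLAzer 2 h RT, then CellTiter-Glo 30 min RT, luminescence.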
# [2] = cAMP Responsive Elements (CRE) small molecule agonists, cell-based qHTS assay: qHTS cell viability counter screen (AID 2060914); also: nearly all actives have a fitted effect of over 50% in size
# Outline: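 In the same wells as the reporter read, viability of CRE-bla HEK 293T cells was quantified by CellTiter-Glo luminescence after a 3 h compound exposure.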
SMILES,Potency [1],Potency [2]
O=C(c1ccc(O)cc1O)c1ccc(O)cc1O,inactive,inactive
CCCCCC,inactive,inactive
CC(C)(C)OC(=O)c1ccc(O)cc1,inactive,inactive
